# Source: article PMC4336329 (PLoS ONE, 2015)
# Among all 310,000 compounds or so, about 14,000 (4.5%) showed an effect of 50% or more. Effects have a minus sign here. Many of the other results were omitted from the sample, so strong results are more common in it than they were.
# Biological target: human ether-à-go-go-related gene (hERG) potassium channel (human, UniProt Q12809)
# Test: primary screen, population patch clamp on CHO cells stably expressing hERG; higher = less effect of the substance
# 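Further: peak tail current of the secondary pulse compared with the same well before compound.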
# human ether-à-go-go-related gene (hERG) potassium channel, sequence (Q12809 whole entry, looked up): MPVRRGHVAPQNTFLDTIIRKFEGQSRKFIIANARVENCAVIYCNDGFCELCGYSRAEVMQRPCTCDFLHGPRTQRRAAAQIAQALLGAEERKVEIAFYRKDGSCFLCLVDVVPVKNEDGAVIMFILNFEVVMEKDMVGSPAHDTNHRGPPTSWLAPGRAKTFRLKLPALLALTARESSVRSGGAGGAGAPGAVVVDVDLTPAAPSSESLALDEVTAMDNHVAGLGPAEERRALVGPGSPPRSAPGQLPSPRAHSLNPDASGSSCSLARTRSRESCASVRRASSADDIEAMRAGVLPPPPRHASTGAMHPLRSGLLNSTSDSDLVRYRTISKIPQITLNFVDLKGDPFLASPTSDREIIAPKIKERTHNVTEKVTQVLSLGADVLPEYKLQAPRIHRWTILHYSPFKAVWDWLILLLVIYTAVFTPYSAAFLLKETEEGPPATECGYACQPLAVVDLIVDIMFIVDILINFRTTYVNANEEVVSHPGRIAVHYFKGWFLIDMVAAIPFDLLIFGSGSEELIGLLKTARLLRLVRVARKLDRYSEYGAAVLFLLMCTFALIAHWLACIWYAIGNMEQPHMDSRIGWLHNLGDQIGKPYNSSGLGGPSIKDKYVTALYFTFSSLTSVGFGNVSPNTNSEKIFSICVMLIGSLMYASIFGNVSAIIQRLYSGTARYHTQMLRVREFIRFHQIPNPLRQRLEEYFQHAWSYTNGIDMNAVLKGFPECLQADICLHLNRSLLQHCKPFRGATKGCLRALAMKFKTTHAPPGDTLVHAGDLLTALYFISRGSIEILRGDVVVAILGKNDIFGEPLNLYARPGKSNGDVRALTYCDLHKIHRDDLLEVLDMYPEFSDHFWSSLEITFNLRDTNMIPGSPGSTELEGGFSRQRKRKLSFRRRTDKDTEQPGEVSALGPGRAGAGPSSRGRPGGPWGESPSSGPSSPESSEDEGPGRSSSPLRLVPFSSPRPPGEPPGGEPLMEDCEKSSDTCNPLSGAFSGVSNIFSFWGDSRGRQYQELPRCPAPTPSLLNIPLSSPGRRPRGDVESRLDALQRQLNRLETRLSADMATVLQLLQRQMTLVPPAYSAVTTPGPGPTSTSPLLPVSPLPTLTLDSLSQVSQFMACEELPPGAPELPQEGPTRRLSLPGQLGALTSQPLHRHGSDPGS
row,Compound,"hERG current change (%, negative = inhibition) at 10uM [%]"
1,Cc1ccc(NS(=O)(=O)c2cccc(C(=O)NCC3CCCO3)c2)cc1 (centres unmarked),-10
2,O=C(CCN1C(=O)COc2ccccc21)N1CCN(c2ccccc2)CC1,-15
3,Nc1nc2ccccc2n1CCOc1ccc(F)cc1,-67.9
4,N#Cc1c(Nc2ccccc2)sc(C(=O)c2ccccc2)c1N,-7.02
5,c1ccc(Cn2cc(CN3CCCO3)c(-c3ccc4c(c3)OCO4)n2)cc1,15.9
6,COc1ccccc1-c1nnc2sc(-c3ccc(N(C)C)cc3)nn12,-11
7,COC(=O)C1=C(c2ccc(OC)c(OC)c2)C[C@@H]2CC[C@H]1N2C(=O)NCCCOC(C)C,15.3
8,Cc1ccc(C(=O)Nc2cccc(C(F)(F)F)c2)cc1NC(=O)c1csc(-c2ccncc2)n1,-62.5
9,CC(OC(=O)CCc1c[nH]c2ccccc12)C(=O)c1ccccc1 (centres unmarked),-17.8
10,COc1ccccc1N(C(=O)c1snc(C(N)=O)c1N)C(C(=O)NC1CCCC1)c1ccco1 (centres unmarked),-35.4
11,O=C1c2oc3ccc(Br)cc3c(=O)c2C(c2cccc(F)c2)N1CCO (centres unmarked),-1.34
12,CCN(CC)C(=S)Nc1ccc(OC(F)F)cc1,-28.6
13,COc1ccccc1-c1nn(Cc2ccccc2)cc1C(=O)NCC(c1ccco1)N1CCCC1 (centres unmarked),-64
14,CCOc1ccc(C(=O)CN2CCN(S(=O)(=O)c3ccc(F)cc3)CC2)cc1,-63
15,O=[N+]([O-])c1ccc(/C=N/Nc2cc(Cl)nc(-c3ccccc3)n2)cc1,2.34
16,COc1ccc(NC(=O)N2CCC(c3ccccc3)C2)c(OC)c1 (centres unmarked),-1.5
17,C=CCn1c(SCC(=O)Nc2cccc(S(=O)(=O)N(C)c3ccccc3)c2)nnc1C1CC1,-69.8
18,O=C(OCc1ccc([N+](=O)[O-])cc1)C1CC(=O)N(CCc2ccccc2)C1 (centres unmarked),-69.4
19,COc1ccc(NC2=C(NC(C)=O)C(=O)c3ccccc3C2=O)cc1,13.5
20,O=C(CNC(=O)c1cccc(Br)c1)NCCc1nc2ccccc2[nH]1,5.59
21,O=C(CN(CC1CCCO1)C(=O)CNS(=O)(=O)c1ccc(Cl)cc1)NCCc1ccccc1 (centres unmarked),-20.8
22,Cc1c(NS(=O)(=O)c2cccc(C(=O)NCc3ccncc3)c2)c(=O)n(-c2ccccc2)n1C,6.38

row,Compound,"hERG current change (%, negative = inhibition) at 10uM [%]"
1,OC1(c2ccc3c(c2)OCO3)CCN(Cc2ccc(F)cc2)CC1,-51.4
2,CC(=O)c1cccc(NC(=S)NC(=O)c2ccccc2Br)c1,10.9
3,CN1CCN(C(=O)OC2c3nccnc3C(=O)N2c2ccc(Cl)cn2)CC1 (centres unmarked),13.9
4,CN(C)CCN(C(=O)c1ccc(C(=O)c2ccccc2)cc1)c1nc2cc3c(cc2s1)OCCO3.Cl,-12.4
5,CC(Oc1ccc(F)cc1)C(=O)Nc1nc(-c2ccccn2)cs1 (centres unmarked),-76.3
6,CN1CCN(C(=O)c2ccc3c(c2)N(Cc2cccc(Cl)c2)C(=O)c2ccccc2S3(=O)=O)CC1,10.8
7,CC1(C)CC(=O)C(C=NCCN2CCN(C(=S)Nc3ccccc3)CC2)=C(O)C1,-11.3
8,CS(=O)(=O)Nc1ccc(S(=O)(=O)N2CCCC2)cc1,8.49
9,O=C1C(Cl)=C(N2CCOCC2)C(=O)N1c1ccc(Br)cc1,14.8
10,CCn1c(SCC(=O)Nc2oc(-c3ccccc3)c(-c3ccccc3)c2C#N)nnc1-c1cc(OC)cc(OC)c1,-5.33
11,Cc1cc(N)n2nc(-c3ccc(C(C)(C)C)cc3)cc2n1,8.26
12,CCOc1ccc(S(=O)(=O)N2CCN(C(=O)c3cccnc3)CC2)cc1,-29.3
13,CC(=O)c1ccc(N2C(=NC(=O)COc3ccccc3)SC3CS(=O)(=O)CC32)cc1 (centres unmarked),-3.89
14,CCCNC(=S)N1CCN(c2nc(-c3ccc(C)cc3)cs2)CC1,5.6
15,COC(=O)c1ccc(/C=N/NC(=O)CC(=O)NCC(C)C)cc1,20.5
16,CCn1c(/C=C/c2cc[n+](C)cc2)nc2ccccc21.[I-],15
17,O=C(CSc1ccc([N+](=O)[O-])cn1)Nc1ccc(N2CCOCC2)c(Cl)c1,-33.2
18,CC(C)CN(CC(C)C)CC(O)CN(c1ccccc1)S(=O)(=O)c1ccccc1[N+](=O)[O-] (centres unmarked),-51.5
19,CCN(CC)CCN=C(C)c1c(O)n(-c2ccccc2OC)c(=O)[nH]c1=O,4.71
20,C=CCNC(=O)C1CCN(S(C)(=O)=O)CC1,-0.873
21,Cc1ccc(C#CC[N+]2(C)CCCCC2)cc1.[Br-],14
22,COc1ccc(NC(=O)CN2CCN(c3ccccc3)CC2)cc1,1.85
